The text below walks through data of the supplement of paper PMC6658780.

Structures can show the parent of a compound that is named as a salt. ± gives the standard deviation of the averaged measurements.

The subject of the first assay is Escherichia coli ATCC BAA-2469. Kind of assay: percent growth inhibition of drug alone vs DMSO control; higher = more growth inhibition. As to conditions: antibiotic (0.125x MIC): none (0.1% DMSO); 7 µM. Here is the method:
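Prestwick drugs tested at 20 uM and 7 uM with an antibiotic at 0.125x MIC (16 mg/L when MIC >128 mg/L) against E. coli ATCC BAA-2469 (NDM-1) in CAMHB, 384-well plates, duplicate runs. Percent growth inhibition was computed from OD600 (24 h minus 0 h) relative to DMSO wells. Drug + DMSO-only wells are also given. […]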
As for `Nc1c2ccccc2nc2ccccc12` [Aminacrine], the “percent growth inhibition of drug alone” value stood at 1.8 ± 0.95%. For the molecule `CC[C@H]1OC(=O)[C@H](C)[C@@H](O[C@H]2C[C@@](C)(OC)[C@@H](O)[C@H](C)O2)[C@H](C)[C@@H](O[C@@H]2O[C@H](C)C[C@H](N(C)C)[C@H]2O)[C@](C)(O)C[C@@H](C)CN(C)[C@H](C)[C@@H](O)[C@]1(C)O` [Azithromycin], the “percent growth inhibition of drug alone” value turned out to be 22.2 ± 12%. In the case of `Cc1cccc(C)c1NC(=O)C1CCCCN1C` (stereo not drawn) [Mepivacaine hydrochloride], the “percent growth inhibition of drug alone” value was -0.605 ± 0.25%. For the molecule `OC(CCN1CCCC1)(c1ccccc1)C1CCCCC1` (stereo not drawn) [Procyclidine hydrochloride], the “percent growth inhibition of drug alone” value was determined as 3.3 ± 1.6%. For `CO/N=C(\C(=O)N[C@@H]1C(=O)N2C(C(=O)O)=C(COC(N)=O)CS[C@H]12)c1ccco1` [Cefuroxime sodium salt], the “percent growth inhibition of drug alone” value is -0.846 ± 2.2%. On to `CCOC(=O)c1ccc(OC(=O)CCCCCNC(=N)N)cc1` [Gabexate mesilate], for which the “percent growth inhibition of drug alone” value was determined as 3.5 ± 6.5%.

With `Cc1c(N(C)C)c(=O)n(-c2ccccc2)n1C` [Amidopyrine], the “percent growth inhibition of drug alone” value is 0.00227 ± 1.1%. Turning to `CCCOc1ccc2[nH]c(NC(=O)OC)nc2c1` [Oxibendazol], the “percent growth inhibition of drug alone” value turned out to be 0.775 ± 0.31%.

Take `Cc1nnc(NS(=O)(=O)c2ccc(N)cc2)s1` [Sulfamethizole]: the “percent growth inhibition of drug alone” value amounted to 2.42 ± 3%. As to `CS(=O)(=O)c1ccc([C@@H](O)[C@@H](CO)NC(=O)C(Cl)Cl)cc1` [Thiamphenicol], the “percent growth inhibition of drug alone” value came out at 4.47 ± 3.6%. Take `Cc1cc(/C=C/c2ccc3cc(N(C)C)ccc3[n+]2C)c(C)n1-c1ccccc1` [Pyrvinium pamoate]: the “percent growth inhibition of drug alone” value was determined as 11.8 ± 12%. Still for that read-out and setting: in the case of `O=C(N[C@H](CO)[C@H](O)c1ccc([N+](=O)[O-])cc1)C(Cl)Cl` [Chloramphenicol] it was 27.7 ± 12%; in that of `O=C1c2c(O)ccc(O)c2C(=O)c2c(NCCNCCO)ccc(NCCNCCO)c21` [Mitoxantrone dihydrochloride], 7.78 ± 5.1%.

The assay is the same for the next values; noted with them: antibiotic (0.125x MIC): none (0.1% DMSO); 20 µM.
Consider `Nc1c2ccccc2nc2ccccc12` [Aminacrine], for which the “percent growth inhibition of drug alone” value was determined as 21 ± 13%. Regarding `Cc1cccc(C)c1NC(=O)C1CCCCN1C` (stereo not drawn) [Mepivacaine hydrochloride], the “percent growth inhibition of drug alone” value is -0.545 ± 1.2%. Consider `OC(CCN1CCCC1)(c1ccccc1)C1CCCCC1` (stereo not drawn) [Procyclidine hydrochloride], for which the “percent growth inhibition of drug alone” value is -0.85 ± 5%.

Turning to `CO/N=C(\C(=O)N[C@@H]1C(=O)N2C(C(=O)O)=C(COC(N)=O)CS[C@H]12)c1ccco1` [Cefuroxime sodium salt], the “percent growth inhibition of drug alone” value is -0.542 ± 0.39%. As to `CCOC(=O)c1ccc(OC(=O)CCCCCNC(=N)N)cc1` [Gabexate mesilate], the “percent growth inhibition of drug alone” value worked out at 0.291 ± 0.37%.

As to `Cc1c(N(C)C)c(=O)n(-c2ccccc2)n1C` [Amidopyrine], the “percent growth inhibition of drug alone” value was -1.02 ± 2.5%. Consider `CCCOc1ccc2[nH]c(NC(=O)OC)nc2c1` [Oxibendazol], for which the “percent growth inhibition of drug alone” value came to 2.44 ± 0.18%. As to `Cc1nnc(NS(=O)(=O)c2ccc(N)cc2)s1` [Sulfamethizole], the “percent growth inhibition of drug alone” value is -3.23 ± 2.1%. As to `Cc1cc(/C=C/c2ccc3cc(N(C)C)ccc3[n+]2C)c(C)n1-c1ccccc1` [Pyrvinium pamoate], the “percent growth inhibition of drug alone” value is 13.6 ± 3.2%. Turning to `CO[C@H]1/C=C/O[C@@]2(C)Oc3c(C)c(O)c4c(O)c(c5c(nc6cc(C)ccn65)c4c3C2=O)NC(=O)/C(C)=C\C=C\[C@H](C)[C@H](O)[C@@H](C)[C@@H](O)[C@@H](C)[C@H](OC(C)=O)[C@@H]1C` [Rifaximin], the “percent growth inhibition of drug alone” value worked out at 102 ± 7.8%.
